Screening results (PubChem BioAssay)
Only a selection was taken, and hits are over-represented in it overall.
MARV entry inh = qHTS for inhibitors of binding or entry into cells for Marburg Virus; 1.8% of 300,000 active; Marburg virus pseudotyped entry inhibition, cell reporter; Potency, µM (titrated, usually from 37.8 µM), without a hit: at the highest dose activity change, negative = inhibition, hits mostly inhibitors; AID 540276, 2011; calls by dose curve; tested in HEK293 cells; note: potency is the fitted concentration of half-maximal effect; % is set by controls: 0 for no effect and ±100 for the full control effect
CHX counter = Cycloheximide Counterscreen for Small Molecule Inhibitors of Shiga Toxin. cell reporter, cycloheximide protein synthesis inhibition counterscreen. max response, %. 12% of 300,000 active. AID 2314, 2010; in the data active = max response mostly above about 13%, no sharp cut-off; inactive = mostly below about 14%; note: read at 38.3 µM for the half of the compounds with a filed dose; 0% is about no effect
Lassa entry inh = qHTS for Inhibitors of binding or entry into cells for Lassa Virus; AID 540256, 2011; 1.2% of 300,000 active; Lassa virus pseudotype entry inhibition, cell reporter; Potency, µM (doses to about 37.9 µM), without a hit: at the top dose activity change, negative = inhibition, most hits filed as inhibitors; calls by dose curve; tested in HEK293 cells; note: potency is the fitted concentration of half-maximal effect; % is set by controls: 0 for no effect and ±100 for the full control effect; nearly all actives have a fitted effect of over 50% in size
Shiga toxin inh = A qHTS for Small Molecule Inhibitors of Shiga Toxin. 9.2% of 290,000 active. inhibition, % at 38.7 µM. Vero cells, Shiga toxin protein synthesis inhibition reporter; in the data active = inhibition mostly above about 28%, no sharp cut-off; inactive = mostly below about 43%; note: 0% is about no effect
AMA1-RON2 inh = qHTS for Inhibitors of AMA1-RON; Towards Development of Antimalarial Drug Lead: Primary Screen; Plasmodium falciparum AMA1 (3D7) - RON2 peptide interaction; AlphaScreen AMA1-biotinylated RON2 peptide binding; Potency, µM (doses to about 58.2 µM), inactives show top-dose activity change, negative = inhibition, hits mostly inhibitors; 0.2% of 360,000 active; active = well fitted inhibition curve with a large enough effect; inconclusive = small, poorly fitted or top-dose-only effect; inactive = no such curve, though single readings can be large or run the other way;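 note: potency is the fitted concentration of half-maximal effect; 0% = vehicle wells and -100% = peptide control; nearly all actives have a fitted effect of over 45% in size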
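AMA1 (3D7) with his tag at 25 nM final met compounds first, then biotinylated RON2 peptide at 25 nM; detection used donor plus acceptor beads, 10 µg/mL apiece, read by AlphaScreen after 30 min at room temperature.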
* = called active by the depositor; [ ] = remark or other dose.

Results for Cc1ccc(NC(=O)Cn2cnc3cc([N+](=O)[O-])ccc3c2=O)c(Cl)c1 ?
MARV entry inh: 0%[46.1 µM]; CHX counter: 1; Lassa entry inh: 17%; Shiga toxin inh: -5; AMA1-RON2 inh: 0%

How did COc1ccc(Cl)cc1NC(=O)CN(C)C(=O)CCc1nc2ccccc2c(=O)[nH]1 do in these assays?
AMA1-RON2 inh: 0%

Results for COc1ccc(CN2CCN(C(=O)CCC(=O)c3ccc(C)s3)CC2)cc1OC ?
MARV entry inh: 15%; Lassa entry inh: -1%; AMA1-RON2 inh: 2%[11.6 µM]

What do the screens show for `COC(=O)c1ccccc1NC(=O)N1CCC(n2c(C)nc3cccnc32)CC1`?
Lassa entry inh: -23%[46.1 µM]

How did C=CCN(C(=O)c1cccc(S(=O)(=O)N2CCN(C)CC2)c1)c1nc(-c2ccccc2)cs1 do in these assays?
MARV entry inh: inconclusive; CHX counter: 1; Lassa entry inh: inconclusive; Shiga toxin inh: -11; AMA1-RON2 inh: -28%

Results for O=C(NC1CCN(C(=O)N2c3ccccc3Sc3ccccc32)CC1)c1ccccc1Cl ?
MARV entry inh: 16µM*; CHX counter: -3; Lassa entry inh: -15%; Shiga toxin inh: -12; AMA1-RON2 inh: -25%

How did COc1ccc(NS(=O)(=O)c2cc(NC(=O)c3ccc(Cl)cc3)ccc2N2CCOCC2)cc1 do in these assays?
MARV entry inh: 1.1µM*; Lassa entry inh: inconclusive; AMA1-RON2 inh: -6%

Results for COC(=O)c1cn(CCOc2ccccc2F)c2ccccc12 ?
MARV entry inh: inconclusive; CHX counter: 40*; Lassa entry inh: 3%; Shiga toxin inh: 71*; AMA1-RON2 inh: 10%

Results for CCc1ccc(OCC(=O)N/N=C(\C)c2ccc(-n3ccnc3)cc2)cc1 ?
MARV entry inh: inconclusive; CHX counter: 16*; Lassa entry inh: -30%; Shiga toxin inh: 51*; AMA1-RON2 inh: 19%

Results for CN(Cc1nc(Cc2cccc(C(F)(F)F)c2)no1)C1CC(C)(C)NC(C)(C)C1 ?
MARV entry inh: inconclusive; CHX counter: 1; Lassa entry inh: 14%[46.1 µM]; Shiga toxin inh: -14; AMA1-RON2 inh: -4%

How did O=C1NCCC/C1=N/Nc1cc(F)ccc1F do in these assays?
CHX counter: 36*; Shiga toxin inh: 42*; AMA1-RON2 inh: -5%

Results for CCN(CC)c1ccc(NC(=O)CCc2c(C)nc3ncnn3c2C)c(C)c1 ?
MARV entry inh: 3%[46.1 µM]; Lassa entry inh: 0%[46.1 µM]

How did Cc1cc([N+](=O)[O-])ccc1NC(=O)c1cc2ccccc2o1 do in these assays?
MARV entry inh: -1%; CHX counter: 30*; Lassa entry inh: inconclusive; Shiga toxin inh: 168*; AMA1-RON2 inh: 3%

What do the screens show for `CNC(=O)c1nc(C)n(-c2cc(Cl)ccc2Cl)n1`?
MARV entry inh: 1%; CHX counter: 29*; Lassa entry inh: -4%; Shiga toxin inh: 42; AMA1-RON2 inh: 1%

How did CCOc1ccc(NC(=O)c2ccc3nc(Cc4ccccc4)oc3c2)cc1 do in these assays?
Lassa entry inh: -16%[46.1 µM]

Results for Cc1ccc(N2CC(NC(=O)C3CCCC3)CC2=O)cc1C (stereo not given) ?
Lassa entry inh: -8%[46.1 µM]

What do the screens show for `OC(COc1ccc(OCC(O)CN2CCN(Cc3ccccc3)CC2)cc1)CN1CCN(Cc2ccccc2)CC1` (stereo not given)?
MARV entry inh: inconclusive; Lassa entry inh: inconclusive; AMA1-RON2 inh: 9%

How did O=S1c2ccccc2Sc2ccccc21 do in these assays?
MARV entry inh: 28%; Lassa entry inh: 10%; AMA1-RON2 inh: -1%

What do the screens show for `COc1ccc(OC)c(CNn2c(-c3cccc(C)c3)nc3ccccc3c2=O)c1`?
MARV entry inh: inconclusive; CHX counter: -1; Lassa entry inh: -1%; Shiga toxin inh: 3; AMA1-RON2 inh: -8%

How did Cc1cc(Cl)ccc1OCC(=O)N/N=C/c1ccncc1 do in these assays?
MARV entry inh: -30%[46.1 µM]; CHX counter: 5; Lassa entry inh: 3%; Shiga toxin inh: 23; AMA1-RON2 inh: -11%

What do the screens show for `COc1ccc(C(=O)COC(=O)CCC(=O)Nc2ccc(C(C)=O)cc2)cc1`?
MARV entry inh: -1%; CHX counter: 40*; Lassa entry inh: -3%; Shiga toxin inh: 47*; AMA1-RON2 inh: 0%

How did Cc1sc2ncnc(NCC(O)c3ccccc3)c2c1C (stereo not given) do in these assays?
MARV entry inh: inconclusive; CHX counter: 23*; Lassa entry inh: inconclusive; Shiga toxin inh: 82*; AMA1-RON2 inh: -1%

How did COc1cccc(/C=C/c2ccc3cccc(O)c3n2)c1 do in these assays?
MARV entry inh: inconclusive; CHX counter: 47*; Lassa entry inh: inconclusive; Shiga toxin inh: 121*; AMA1-RON2 inh: 81%

What do the screens show for `CC(C)(C)[C@@H]1COC(=O)[C@H](Cc2ccc(F)cc2)C/C=C\C[C@@H](CC(=O)NCCO)C(=O)N1`?
AMA1-RON2 inh: -2%

Results for COc1cccc(C2=CC(c3ccccc3)n3nnnc3N2)c1 (stereo not given) ?
MARV entry inh: inconclusive; CHX counter: 1; Lassa entry inh: inconclusive; Shiga toxin inh: 3; AMA1-RON2 inh: -1%

What do the screens show for `CN(c1ccccc1)S(=O)(=O)c1ccc(NC(=O)c2ccccc2)cc1`?
MARV entry inh: -23%; CHX counter: 15; Lassa entry inh: inconclusive; Shiga toxin inh: active; AMA1-RON2 inh: 1%

How did Cn1c(N)c(C(=O)c2cc(-c3ccncc3)nc3ccccc23)c(=O)n(C)c1=O do in these assays?
MARV entry inh: -2%; CHX counter: 4; Lassa entry inh: 0%; Shiga toxin inh: -8; AMA1-RON2 inh: -16%

What do the screens show for `CCCCCCCCOC(=O)c1cc([N+](=O)[O-])c(Sc2ncnc3nc[nH]c23)c([N+](=O)[O-])c1`?
MARV entry inh: inconclusive; Lassa entry inh: 11µM*; AMA1-RON2 inh: 1%

How did Cc1ccc(NC(=O)c2sc3nc(CCl)[nH]c(=O)c3c2C)c(C)c1 do in these assays?
MARV entry inh: -28%[46.1 µM]; CHX counter: 29; Lassa entry inh: 11%; Shiga toxin inh: 59*; AMA1-RON2 inh: 11%

Results for S=c1[nH]c2ccc3ccccc3c2[nH]1 ?
MARV entry inh: -3%[46.1 µM]; CHX counter: 19; Lassa entry inh: inconclusive; Shiga toxin inh: 60; AMA1-RON2 inh: 2%

How did COC(=O)c1c(-c2cccnc2)csc1NC(=O)c1cc(C)on1 do in these assays?
MARV entry inh: inconclusive; CHX counter: 63*; Lassa entry inh: inconclusive; Shiga toxin inh: 83*; AMA1-RON2 inh: 10%

Results for O=C(NCC(c1ccco1)N1CCc2ccccc21)c1ccc([N+](=O)[O-])cc1 (stereo not given) ?
MARV entry inh: inconclusive; Lassa entry inh: 5%; AMA1-RON2 inh: 7%
